Where “and” joins values, the source holds several entries; their conditions need not be identical. Equal values may be shown once. Compounds without any hit were thinned out: in the full panel of roughly 79,000, 15% have a hit. Where a structure was tested more than once in an assay, its records may differ in their call. Calls of active or inactive are those of the source. Cut-off read from the data, not from the text of the source: active = growth inhibition above about 70%; inactive = the rest.
experiment: NCI Yeast Anticancer Drug Screen. Data for the rad50 strain (AID 155);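 note: 0% = growth of vehicle-only cultures of the same strain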; conditions: S. cerevisiae rad50 strain growth inhibition; at 50.0 µM; stronger effect = higher value
In short: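 Genetically altered yeast (DNA repair pathway); compound treatment; growth inhibition vs vehicle ctrl.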

| SMILES | growth inhibition |
| --- | --- |
| CC(C)(C)CC(C)(C)c1ccc(O)cc1 | 99.7% (active) |
| CC[n+]1c(/C=C/c2ccc(N(CCCl)CCCl)cc2)ccc2cc(I)ccc21 | 91% (active) |
| CCCCCCC1CCC2CCCC(C)N12 (stereo not drawn) | 85.3% (active) |
| C[N+](C)(C)CC1CCC(C[N+](C)(C)C)C1=O (stereo not drawn) | -1.75% (inactive) |
| CCC[CH2][Sn]1([CH2]CCC)[O]C(=O)c2cc(C)ccc2[O]1 | 88.8% (active) |
| COc1ccc(CC2C(=O)NC(C)C(=O)N(C)C3C(=O)N(C)C(Cc4ccc(O)c(c4)Oc4ccc(cc4)C3O)C(=O)NC(C)C(=O)NC(C)C(=O)N2C)cc1 (stereo not drawn) | 75.9% (active) |
| CC(=O)Nc1cccc([As+](C)(c2cccc(NC(C)=O)c2)c2cccc(NC(C)=O)c2)c1 | 4.35% (inactive) |
| COC1OC(COC(C)=O)C(OC(C)=O)C(OC(C)=O)[C]1(OC(C)=O)[Hg][O]C(C)=O (stereo not drawn) | 99.3% (active) |
| CCOC(=O)C(NC(=O)C(Cc1ccc(N(CCCl)CCCl)cc1)NC(C)=O)C(C)C (stereo not drawn) | 17.5% (inactive) and 11.7% (inactive) |
| CN1c2cccc[c]2[Sn]([CH3])([CH3])[c]2ccccc21 | 99.4% (active) |
| Cc1ccc(C(=O)OC(C(=O)O)C(OC(=O)c2ccc(C)cc2)C(=O)O)cc1 (stereo not drawn) (tested in a mixture with another compound) | 6.35% (inactive) and 92.2% (active) |
| CC(C)(c1ccccc1)c1ccc(O)cc1 | 98% (active) |
| CC1(C)N=C(N)N=C(N)N1CCCOc1ccc(NC(=O)c2ccc(S(=O)(=O)F)cc2)cc1 | 20.2% (inactive) |
| CC1=CC2OC3CC4OC(=O)/C=C/C=C/C(=O)OCCC(C)C(O)C(=O)OCC2(CC1O)C4(C)C31CO1 (stereo not drawn) | 92.3% (active) |
| C=CCOc1cc2c(ccc1=O)-c1c(cc(OC)c(OC)c1OC)CCC2NC(C)=O (stereo not drawn) | 96.1% (active) |
| c1ccc2c(c1)[As]=c1ccccc1=[As]2 (stereo not drawn) | 89% (active) |
| CCC(C)(c1ccc(O)cc1)c1ccc(O)cc1 | 98.9% (active) |
| COc1cc(C2c3cc4c(cc3[C@@H](Nc3ccc(F)cc3)C3COC(=O)[C@H]23)OCO4)cc(OC)c1O (stereo partly drawn) | 85.3% (active) |
| CC(C)(C)OC(=O)NC(CSC(c1ccccc1)(c1ccccc1)c1cccs1)C(=O)O (stereo not drawn) | 95.7% (active) |
| CCOP(=S)(OCC)OC(c1ccc(Cl)cc1)c1ccc(Cl)cc1 | 12.8% (inactive) |

| SMILES | growth inhibition |
| --- | --- |
| COc1ccc(OC)c(C=O)c1 | 24.9% (inactive) |
| CC(=O)Oc1cccc2c1CC(C[Se]c1ccccc1)C(=O)O2 (stereo not drawn) | 69.9% (inactive) |
| CCOC(=S)S | 98.9% (active) |
| CC(NCCN(C)C)C1CC2CCCCN2C1 (stereo not drawn) | 3.55% (inactive) |
| Nc1ncc(CCCCc2ccc(NC(=O)Nc3ccc(S(=O)(=O)F)cc3)cc2)c(N)n1 | 98.5% (active) |
| CC#N.FC(F)(F)C#CC(F)(F)F.FC(F)(F)C#CC(F)(F)F.FC(F)(F)C#CC(F)(F)F.[W] | 99.4% (active) |
| [Cl][Hg][CH2]CC1CC=CCC1 (stereo not drawn) | 99.2% (active) |
| CC(=O)O[C@H]1CC[C@H]2[C@@H]3CCC4=CC(=O)CC[C@@H]4[C@H]3CC[C@]12C | 96.8% (active) |
| c1ccc(P(CCP(c2ccccc2)c2ccccc2)CCP(c2ccccc2)c2ccccc2)cc1 | 92.3% (active) |
| Cc1cc(NCc2ccccc2)c2ccccc2[n+]1CCCCCCCCCC[n+]1c(C)cc(NCc2ccccc2)c2ccccc21 | 90.8% (active) |
| CCCCC(CC)CNP(=S)(NCC(CC)CCCC)NCC(CC)CCCC (stereo not drawn) | 58.9% (inactive) |
| Nc1c(Br)cc(Br)c2c1C(=O)c1ccccc1C2=O | -10.6% (inactive) |
| O=[N+]([O-])/C=C/c1cc2c(cc1Br)OCO2 | 98.5% (active) |
| CC(Br)CN(CC(C)Br)c1ccc2c(c1)Cc1ccccc1-2 (stereo not drawn) | 82.8% (active) |
| c1ccc2c[n+](CCCCCCCCCC[n+]3ccc4ccccc4c3)ccc2c1 | 89.2% (active) |
| CCC[CH2][Sn]([N]=C=S)([N]=C=S)[N]=C=S.O=P(c1ccccc1)(c1ccccc1)c1ccccc1.O=P(c1ccccc1)(c1ccccc1)c1ccccc1 | 50.3% (inactive) |
| CN(CCC(N)CC(=O)NC1C=CC(n2ccc(N)nc2=O)OC1C(=O)O)C(=N)N (stereo not drawn) | 91.8% (active) |
| O=C1C=CC(=O)N1c1cccc2ccccc12 (tested in a mixture with another compound) | 10.3% (inactive) |
| CN(C)c1ccc(N=Cc2c([O-])ccc3ccccc23)cc1.[C-]#[O+].[C-]#[O+].[Ir] | 83.4% (active) |

experiment: NCI Yeast Anticancer Drug Screen. Data for the mec2-1 strain (AID 157); conditions: S. cerevisiae mec2-1 strain, at 5.0 µM (retest, dose inferred, filed as 0.5), stronger effect = higher value
In short: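 Each compound was tested on mec2-1 yeast, a strain altered in DNA damage repair or cell cycle control. Growth inhibition is reported relative to vehicle.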

| SMILES | growth inhibition |
| --- | --- |
| CC(C)(C)CC(C)(C)c1ccc(O)cc1 | -12% (inactive) |
| CC[n+]1c(/C=C/c2ccc(N(CCCl)CCCl)cc2)ccc2cc(I)ccc21 | 99% (active) |
| CCCCCCC1CCC2CCCC(C)N12 (stereo not drawn) | -4% (inactive) |
| C[N+](C)(C)CC1CCC(C[N+](C)(C)C)C1=O (stereo not drawn) | 11% (inactive) |
| CCC[CH2][Sn]1([CH2]CCC)[O]C(=O)c2cc(C)ccc2[O]1 | 89% (active) |
| COc1ccc(CC2C(=O)NC(C)C(=O)N(C)C3C(=O)N(C)C(Cc4ccc(O)c(c4)Oc4ccc(cc4)C3O)C(=O)NC(C)C(=O)NC(C)C(=O)N2C)cc1 (stereo not drawn) | 29% (inactive) |
| CC(=O)Nc1cccc([As+](C)(c2cccc(NC(C)=O)c2)c2cccc(NC(C)=O)c2)c1 | 13% (inactive) |
| COC1OC(COC(C)=O)C(OC(C)=O)C(OC(C)=O)[C]1(OC(C)=O)[Hg][O]C(C)=O (stereo not drawn) | 100% (active) |
| CCOC(=O)C(NC(=O)C(Cc1ccc(N(CCCl)CCCl)cc1)NC(C)=O)C(C)C (stereo not drawn) | -1% (inactive) |
| CN1c2cccc[c]2[Sn]([CH3])([CH3])[c]2ccccc21 | 99% (active) |
| Cc1ccc(C(=O)OC(C(=O)O)C(OC(=O)c2ccc(C)cc2)C(=O)O)cc1 (stereo not drawn) (tested in a mixture with another compound) | -7% (inactive) |
| CC(C)(c1ccccc1)c1ccc(O)cc1 | -38% (inactive) |
| CC1(C)N=C(N)N=C(N)N1CCCOc1ccc(NC(=O)c2ccc(S(=O)(=O)F)cc2)cc1 | -6% (inactive) |
| CC1=CC2OC3CC4OC(=O)/C=C/C=C/C(=O)OCCC(C)C(O)C(=O)OCC2(CC1O)C4(C)C31CO1 (stereo not drawn) | 96% (active) |
| C=CCOc1cc2c(ccc1=O)-c1c(cc(OC)c(OC)c1OC)CCC2NC(C)=O (stereo not drawn) | 3% (inactive) |
| c1ccc2c(c1)[As]=c1ccccc1=[As]2 (stereo not drawn) | 95% (active) |
| CCC(C)(c1ccc(O)cc1)c1ccc(O)cc1 | -5% (inactive) |
| COc1cc(C2c3cc4c(cc3[C@@H](Nc3ccc(F)cc3)C3COC(=O)[C@H]23)OCO4)cc(OC)c1O (stereo partly drawn) | 97% (active) |
| CC(C)(C)OC(=O)NC(CSC(c1ccccc1)(c1ccccc1)c1cccs1)C(=O)O (stereo not drawn) | 17% (inactive) |
| CCOP(=S)(OCC)OC(c1ccc(Cl)cc1)c1ccc(Cl)cc1 | 0% (inactive) |

| SMILES | growth inhibition |
| --- | --- |
| COc1ccc(OC)c(C=O)c1 | 0% (inactive) |
| CC(=O)Oc1cccc2c1CC(C[Se]c1ccccc1)C(=O)O2 (stereo not drawn) | 8% (inactive) |
| CCOC(=S)S | 17% (inactive) |
| CC(NCCN(C)C)C1CC2CCCCN2C1 (stereo not drawn) | -8% (inactive) |
| Nc1ncc(CCCCc2ccc(NC(=O)Nc3ccc(S(=O)(=O)F)cc3)cc2)c(N)n1 | -15% (inactive) |
| CC#N.FC(F)(F)C#CC(F)(F)F.FC(F)(F)C#CC(F)(F)F.FC(F)(F)C#CC(F)(F)F.[W] | 83% (active) |
| [Cl][Hg][CH2]CC1CC=CCC1 (stereo not drawn) | 100% (active) |
| CC(=O)O[C@H]1CC[C@H]2[C@@H]3CCC4=CC(=O)CC[C@@H]4[C@H]3CC[C@]12C | -1% (inactive) |
| c1ccc(P(CCP(c2ccccc2)c2ccccc2)CCP(c2ccccc2)c2ccccc2)cc1 | 94% (active) |
| Cc1cc(NCc2ccccc2)c2ccccc2[n+]1CCCCCCCCCC[n+]1c(C)cc(NCc2ccccc2)c2ccccc21 | 100% (active) |
| CCCCC(CC)CNP(=S)(NCC(CC)CCCC)NCC(CC)CCCC (stereo not drawn) | -3% (inactive) |
| Nc1c(Br)cc(Br)c2c1C(=O)c1ccccc1C2=O | 2% (inactive) |
| O=[N+]([O-])/C=C/c1cc2c(cc1Br)OCO2 | 53% (inactive) |
| CC(Br)CN(CC(C)Br)c1ccc2c(c1)Cc1ccccc1-2 (stereo not drawn) | 2% (inactive) |
| c1ccc2c[n+](CCCCCCCCCC[n+]3ccc4ccccc4c3)ccc2c1 | 70% (active) |
| CCC[CH2][Sn]([N]=C=S)([N]=C=S)[N]=C=S.O=P(c1ccccc1)(c1ccccc1)c1ccccc1.O=P(c1ccccc1)(c1ccccc1)c1ccccc1 | -4% (inactive) |
| CN(CCC(N)CC(=O)NC1C=CC(n2ccc(N)nc2=O)OC1C(=O)O)C(=N)N (stereo not drawn) | 86% (active) |
| O=C1C=CC(=O)N1c1cccc2ccccc12 (tested in a mixture with another compound) | -39% (inactive) |
| CN(C)c1ccc(N=Cc2c([O-])ccc3ccccc23)cc1.[C-]#[O+].[C-]#[O+].[Ir] | 15% (inactive) |

From PubChem BioAssay (NCI)
